ERAP1 inh: inhibitors of human ERAP1 aminopeptidase. Q9NZ08. recombinant ERAP1, Leu-AMC fluorescence, 60 min. inhibition, % at 10.7 µM. 340,000 compounds, 0.15% hits. AID 652197;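 active = mean replicate inhibition of at least 30%, or all replicates individually reaching that 30% level; inactive = mean below 30% and not every replicate reaching it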
Target sequence (Q9NZ08 whole entry, looked up): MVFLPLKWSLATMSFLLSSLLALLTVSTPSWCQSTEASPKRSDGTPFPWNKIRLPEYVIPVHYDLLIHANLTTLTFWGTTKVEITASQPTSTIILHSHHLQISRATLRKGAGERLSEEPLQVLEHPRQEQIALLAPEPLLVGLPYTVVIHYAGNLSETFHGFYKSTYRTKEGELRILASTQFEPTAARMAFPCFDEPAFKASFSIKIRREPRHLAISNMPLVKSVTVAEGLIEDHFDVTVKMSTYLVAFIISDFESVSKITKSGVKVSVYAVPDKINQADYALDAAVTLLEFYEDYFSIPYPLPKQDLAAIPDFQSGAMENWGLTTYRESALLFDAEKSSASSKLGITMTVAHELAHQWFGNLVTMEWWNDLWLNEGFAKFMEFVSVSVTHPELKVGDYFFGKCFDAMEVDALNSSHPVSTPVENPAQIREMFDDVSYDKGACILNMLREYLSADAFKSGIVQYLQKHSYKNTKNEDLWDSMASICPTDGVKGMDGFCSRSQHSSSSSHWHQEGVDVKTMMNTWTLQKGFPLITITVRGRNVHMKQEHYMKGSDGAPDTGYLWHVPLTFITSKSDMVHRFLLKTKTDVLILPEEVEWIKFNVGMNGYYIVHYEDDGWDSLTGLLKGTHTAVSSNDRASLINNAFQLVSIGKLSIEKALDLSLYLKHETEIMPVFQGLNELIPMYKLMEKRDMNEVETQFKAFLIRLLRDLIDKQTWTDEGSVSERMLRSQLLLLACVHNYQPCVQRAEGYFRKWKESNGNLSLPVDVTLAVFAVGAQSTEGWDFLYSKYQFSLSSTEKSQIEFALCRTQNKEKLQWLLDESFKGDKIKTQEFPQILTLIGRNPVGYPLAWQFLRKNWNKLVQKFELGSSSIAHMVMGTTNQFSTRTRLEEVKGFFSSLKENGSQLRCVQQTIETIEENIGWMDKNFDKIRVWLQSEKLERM
PvdQ acylase: blocks Pseudomonas aeruginosa PvdQ acylase activity; purified PvdQ acylase, fluorescence plate reader; 340,000 compounds, 0.063% hits; inhibition, % at 10 µM; in the data active = inhibition above about 30%, passing the limit was not always enough
Ecoli rRNA inh: selective bacterial rRNA inhibition in E. coli. E. coli WT GFP vs humanized-ribosome RFP mutants, fluorescence, 24 h; stronger effect = lower value; DMSO median 0, no signal -100. GFP signal change (wild-type ribosome), % (no concentration beside the values). 350,000 compounds, 1.6% hits. AID 720706;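 active = significant combined selectivity score with lowered wild-type GFP, culture density cut under 30%, mutant RFP and density less affected; inactive = any of these conditions unmet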
CFTR F508del cor: CFTR F508del correction in bronchial cells; CFBE cells, YFP halide quenching; stimulated with forskolin plus potentiator P3; % fluorescence drop versus neutral controls; activity (quench increase), % at 7.58 µM; 350,000 compounds, 0.36% hits; AID 720511;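 active = mean added fluorescence quench of at least 8% versus neutral control, with both replicates also reaching 8%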;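 note: cells transiently co-express mutant CFTR-F508del with the halide-sensitive YFP; corrector assay measuring rescue of mutant channel to the surface after 24 h compound exposure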
ARNT-TACC3 inh: disruptors of human ARNT/TACC3 interaction | inhibition, % at 9.99 µM | AID 623870 | AlphaScreen His-ARNT PAS-B/GST-TACC3 binding, luminescence; TACC3 fragment carries E629A point mutation | 390,000 compounds, 0.66% hits;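 active = mean inhibition of replicates at least 50% and at least half of replicates each reaching 50%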
Hits are given with their value; i = inactive; nt = no result given. Compounds with a hit are over-represented: about 2.1% of the library has one in this group of screens.

SMILES	ERAP1 inh	PvdQ acylase	Ecoli rRNA inh	CFTR F508del cor	ARNT-TACC3 inh
O=C(N/N=C/c1c(O)ccc2ccccc12)c1ccc[n+](CCO)c1	i	i	i	i	64
S=c1nc[nH]c2nc[nH]c12	i	i	i	i	i
COCCCNc1nnc(Cc2ccc(Cl)cc2)c(=O)[nH]1	i	i	i	10	i
Cc1ccc(S(=O)(=O)N(C)C[C@H]2OCCCC[C@@H](C)Oc3ccc(NS(=O)(=O)c4ccc(F)cc4)cc3C(=O)N([C@H](C)CO)C[C@@H]2C)cc1	i	nt	i	i	i
CN(C)CC/C=C1/c2cc(F)ccc2Sc2ccc(Cl)cc21	i	i	-50.1	i	i
COc1ccc(-c2cccc(-c3cc(=O)oc4cc(OC)cc(OC)c34)c2)cc1	nt	i	i	i	i
O=C(O)/C=C/C(=O)Nc1ccc2c(c1)C(=O)c1ccccc1C2=O	i	i	-35	i	48
C[C@@H]1CN([C@H](C)CO)C(=O)c2cc(NC(=O)c3ccncc3)ccc2O[C@@H](C)CCCCO[C@H]1CN(C)Cc1ccccc1	i	nt	i	i	i
O=C(NNc1nc2c(F)cccc2s1)c1cc(=O)c2ccccc2o1	i	i	-51	i	i
COc1ccccc1N1CCN(C(=O)c2ccc(-c3ccc(Cl)cc3)o2)CC1	i	i	i	9.4	i
Cc1nc2sc(C#N)c(N)c2c2c1CCCC2	nt	i	nt	nt	i
Cc1nnc(N/N=C/C(C)c2ccccc2)[nH]c1=O (stereo not given)	i	i	i	i	63
COCC(=O)Nc1ccc2c(c1)C(=O)N(C)C[C@@H](OC)[C@@H](C)CN(C(=O)CC1CC1)[C@H](C)CO2	i	nt	i	i	i
CCOC(=O)c1ccc(N2Cc3ccccc3C2)cc1O	i	63	i	i	i
Fc1cnc(Cl)nc1N1CCN(c2ccccc2)CC1	i	i	-22.5	i	i
O=C(NC(=S)N1CCc2ccccc21)c1ccc(Br)o1	i	i	-42	i	i
O=[N+]([O-])c1cc(-c2nnc(N3CCOCC3)c3ccccc23)ccc1N1CCOCC1	i	i	-35	i	i
COc1cc(O)c(/C=N/NC(=O)c2ccncc2)c(OC)c1[N+](=O)[O-]	i	i	i	i	65.1
O=S(=O)(Cc1ccccc1)N1CCCCN2[C@H](CO)[C@@H](c3ccc(-c4ccccc4)cc3)[C@H]2C1	i	nt	i	i	nt
CO[C@H]1CN(C)C(=O)c2ccc(NC(=O)C3CC3)cc2OC[C@@H](C)N(C(=O)CN(C)C)C[C@H]1C	i	nt	i	i	i
C[C@H]1CN([C@@H](C)CO)S(=O)(=O)c2ccc(-c3cncnc3)cc2O[C@H]1CN(C)C(=O)Cc1ccccc1	i	nt	i	i	i
O=S(=O)(c1cccc(-c2csc(N/N=C/c3ccco3)n2)c1)N1CCOCC1	i	i	-23	i	i
CCN(CC)CCOC(=O)CCc1cccc2ccccc12	nt	i	nt	nt	i
CCOCCOC(=O)COC(=O)c1ccccc1NC(=O)c1ccccc1	i	i	i	11	nt
CCOC(=O)c1ccc(N2Cc3ccccc3C2=N)cc1	nt	58	nt	nt	i
SMILES	ERAP1 inh	PvdQ acylase	Ecoli rRNA inh	CFTR F508del cor	ARNT-TACC3 inh
Cc1nccn1CC(=O)N/N=C/c1ccccc1O	i	i	i	i	74
O=C(N/N=C/c1ccccc1O)c1ccncc1	i	i	nt	i	66.4
Cc1ccccc1CSCc1nc2ccccc2[nH]1	i	i	-22	nt	i
COCC(=O)N1[C@H](CO)[C@@H](c2ccccc2)[C@@H]1CN(C)C(=O)c1cccnc1	i	nt	i	i	i
CO[C@@H]1CN(C)C(=O)c2cc(NC(C)=O)ccc2OC[C@H](C)N(Cc2ccc(F)cc2)C[C@H]1C	i	nt	i	i	i
O=C(c1ccncc1)N1CCc2ccccc2C1	i	i	i	i	i
C[C@H](CO)N1C[C@H](C)[C@H](CN(C)C(=O)c2ccccc2)Oc2ncc(C#Cc3ccccc3)cc2C1=O	i	nt	i	nt	i
CO[C@@H]1CN(C)C(=O)c2ccc(NC(=O)c3ccccc3F)cc2OC[C@H](C)N(C(=O)c2ccccc2F)C[C@H]1C	i	nt	i	i	i
COc1ccc(NC(=O)N(C)C[C@H]2Oc3ccc(NC(=O)Nc4c(C)noc4C)cc3C(=O)N([C@@H](C)CO)C[C@@H]2C)cc1	nt	nt	i	i	i
CCn1c(C)[n+](CCCS(=O)(=O)[O-])c2cc(Cl)c(Cl)cc21	nt	i	nt	nt	i
Cc1cc(CNC(=O)COc2ccc(C)c(C)c2)c2ccccc2n1	i	i	-24.9	i	i
O=CNC1(c2ccccc2)CCCCC1	i	94.1	i	i	i
C[C@@H]1CN([C@@H](C)CO)C(=O)c2c(c3ccccc3n2C)-c2ccccc2CO[C@H]1CN(C)C(=O)c1ccncc1	i	nt	i	i	i
CCN1CCN(c2cc(C)c3cc(NC(=O)CCC(=O)Nc4ccc(OC)c(OC)c4)ccc3n2)CC1	i	i	i	i	i
COc1ccc(Cc2nc3ccc(C(=O)NCCc4ccncc4)cc3o2)cc1OC	i	i	i	i	i
CCOc1ccc(CCNC(=O)COC(=O)COc2ccccc2C)cc1OCC	i	i	i	i	i
O=C(CNC(=O)c1ccco1)OCc1ccc(C(=O)c2ccccc2)cc1	i	i	-33	i	i
O=C(NN=Cc1cc(Br)c(O)c(Br)c1)c1ccccc1NS(=O)(=O)c1cccs1	i	i	-25	i	i
CN(C)CCCN=Cc1c(O)n(Cc2ccccc2)c(=O)c2ccccc12	nt	i	nt	nt	i
O=C1C(Nc2ccccc2)=CC(c2ccc(O)cc2)N1c1ccccc1 (stereo not given)	i	i	i	i	67.4
COc1ccc(-c2nc3ccc(C)cn3c2Cc2cccc(F)c2)cc1OC	i	nt	i	i	nt
Clc1ccc(-c2ccc(SCc3ccccn3)nn2)cc1	nt	i	nt	nt	i
COC(=O)C[C@H]1C=C[C@H](NS(=O)(=O)c2ccccc2F)[C@@H](CO)O1	i	nt	i	i	i
COCc1cc(C)nc(OCC(=O)N/N=C/c2ccc(O)cc2O)c1C#N	i	i	i	i	72.6
O=c1c2[nH]c3ccc(Br)cc3c2ncn1CCCn1ccnc1	nt	i	nt	nt	79
SMILES	ERAP1 inh	PvdQ acylase	Ecoli rRNA inh	CFTR F508del cor	ARNT-TACC3 inh
COc1cc(OC)c(C2=NOC(C(=O)N3CCN(C(=O)c4ccco4)CC3)C2)cc1Cl (stereo not given)	i	i	i	i	i
COc1ccc2nc(/N=C/c3c(C)[nH]n(-c4ccc(C)cc4C)c3=O)sc2c1	i	i	i	nt	66
COc1ccccc1N1CCN(C(=O)c2ccc(-c3ccccc3)cc2)CC1	i	i	i	i	i
Cn1nc(-c2ccccc2)c(N2CCCCC2)cc1=O	i	i	-41.5	i	i
CSc1ccc(NC(=O)Nc2cccn(Cc3ccccc3)c2=O)cc1	i	i	-30	i	i
Cc1cc(O)cc2c1C1CCC3(C)C(=O)CCC3C1C=C2 (stereo not given)	i	i	i	8.3	i

Screening data (PubChem)
